The list is not random: actives were taken first. Their share in the collection is about 7.4%.
ERK AVP block = blocks ERK signaling stimulated by vasopressin; HEK293-V1b, vasopressin-stimulated pERK AlphaScreen; Potency, µM (highest dose often 57.5 µM), inactives show at the top dose activity, negative = inhibition, actives largely listed as inhibitors; 0.99% of 72,000 active; AID 995; further: on the % scale 0 is the no-effect control and ±100 the full control effect; nearly all actives have a fitted effect of over 55% in size
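Overnight-seeded V1b-HEK293 cells in 1% FBS got compound, then vasopressin (25 nM final, 5 min, 37C), then lysis buffer. AlphaScreen detection of phospho-ERK; activity normalized to basal and full-stimulation controls.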
Tau filament bind = tau filament binding | AID 596 | recombinant tau filaments, thioflavin S fluorescence, 15 h; filaments grown with octadecylsulfate alongside compound | Potency, µM (series often up to 57.1 µM), for the others: at the top dose activity change, negative = inhibition | 2% of 71,000 active | P10636;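 further: on the % scale 0 is the no-effect control and ±100 the full control effect; actives lower thioflavin S fluorescence by blocking filaments or displacing dye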
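ThS-based fibril read: tau 1 uM final, inducer ODS 30 uM final, 37 C for 15 h, ex 450/em 510 nm.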
HEK293 cAMP cs = raises cAMP in parental HEK293 cells, TSHR agonist counter-screen. parental HEK293 CNG cAMP sensor, membrane potential fluorescence. Potency, µM (highest dose often 57.1 µM), inactives show top-dose activation, usual class: activators. 2.5% of 73,000 active. AID 938; further: % of control where 0% means no effect; nearly all actives have a fitted effect of over 55% in size
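Parental HEK 293 cells stably expressing a cAMP-gated CNG channel were loaded with membrane potential dye containing 100 uM RO 20-1724 for 60 min. Compound added for 30 min; depolarization read as fluorescence intensity at 590 nm.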
CRE Fsk mod = modulators of forskolin-stimulated CRE signaling in CHO cells | Potency, µM (doses to about 38.2 µM), without a hit: at the highest dose activity change, negative = inhibition, actives largely listed as activators | 2.5% of 71,000 active | CHO CRE-bla reporter (cAMP response element driving beta-lactamase), forskolin EC10, beta-lactamase ratio | AID 662; active means well fitted activation curve with a large enough effect in the signal ratio, with a control signal flat, not every such curve was filed as active; inconclusive means small, poorly fitted or top-dose-only effect, or effect the other way, or a change in a side signal; the % refers to the signal ratio; further: % of control where 0% means no effect
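CHO CRE-bla cells, overnight plating in Opti-MEM with 0.5% dialyzed FBS; cpd titration + EC10 NKH 477, 3 h 37 °C; CCF4 2 h RT; ex 405/em 460 vs 530 ratio → %Activity, AC50.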
TSHR ag = TSH receptor (human) agonism; P16473; AID 926; Potency, µM (series often up to 57.1 µM), without a hit: at the top dose activation, most hits filed as activators; HEK293-CNG-TSHR cells (CNG channel as cAMP sensor), membrane potential dye, cAMP; 0.48% of 73,000 active; active means well fitted activation curve with a large enough effect in the main read-out, with a control signal flat, not every such curve was filed as active; inconclusive means small, poorly fitted or top-dose-only effect, or a change in a side signal; inactive means no such curve, though single readings can be large or run the other way; % of control where 0% means no effect;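 further: the control signal comes from parental cells without the receptor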
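HEK 293 cells stably expressing TSHR and a modified CNG channel, with CNG-only parental cells as counterscreen, were preloaded 60 min at room temperature with membrane potential dye containing 100 uM RO 20-1724. Compound exposure was 30 min, and depolarization was read as fluorescence at 590 nm.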
* marks the source's active call; other numbers are inactive results; ? = inconclusive; nt = no result given; ! = a repeat was not active; [ ] = remark or other dose. Unless noted, the call rests on the fitted dose curve; in most records, active means well fitted curve in the direction sought with a large enough effect; inconclusive means small, poorly fitted or top-dose-only effect, or another doubt; inactive means no such curve, though single readings can be large; an effect the other way counts as inactive or inconclusive. Potency means the concentration at half of the fitted maximal effect.

SMILES	ERK AVP block	Tau filament bind	HEK293 cAMP cs	CRE Fsk mod	TSHR ag
Clc1ccc([C@@H](c2ccccc2Cl)C(Cl)Cl)cc1	nt	5.4%	11.5%	15.6%	20µM*
C=C[C@@H]1CN2CC[C@@H]1C[C@@H]2[C@@H](O)c1ccnc2ccc(OC)cc12	4.9%	nt	nt	nt	nt
COc1cc(NS(C)(=O)=O)ccc1Cc1c2ccccc2nc2ccccc12	-4.2%	nt	nt	nt	nt
C#CCCCO/N=C1/[C@H]2O[C@@H]2[C@@H](O)[C@H]2[C@H]1CCn1c(=O)n(Cc3cc4c(cc3Cl)OCO4)c(=O)n12	5.8%[11.5 µM]	nt	0.3%[11.4 µM]	nt	5.2%[11.4 µM]
CCCCC[C@@H](O)[C@@H]1C(=O)O[C@@H](C)[C@@H](O)\C=C/C=C\C=C/C=C\C=C(\C)[C@H](O)C[C@H](O)C[C@H](O)C[C@H](O)C[C@H](O)C[C@H](O)C[C@@H]1O	nt	8.5%[11.4 µM]	-3.3%[11.4 µM]	-3.3%[7.6 µM]	nt
CC(=O)N1[C@H](Cc2ccccc2)C=C[C@]1(C)C(=O)NCc1cc(F)cc(C(F)(F)F)c1	20.9%	-5.2%	?	0.9%	?
CCCc1noc2c1/C(=N\O)CC(CC(C)SCC)C2 (configuration not stated)	nt	nt	15.7%	nt	25.1µM*
C=CC1=C(C)/C(=C/c2[nH]c(Cc3[nH]c(/C=C4\NC(=O)C(C)=C4C=C)c(C)c3CCC(=O)O)c(CCC(=O)O)c2C)NC1=O	-5.4%	nt	nt	nt	nt
CCOC(=O)Cc1nnc(NC(=O)C(CC)Sc2nnc3c4ccccc4n(C)c3n2)s1 (configuration not stated)	?	-22.7%	-10.7%	12.6µM*	9.5%
FC(F)(F)c1cc(CN2CC3(CCNCC3)C2)cc(C(F)(F)F)c1	-8.9%	12.6µM*	?	4.3%	?
COc1ccc(CNc2ncncc2-c2ccoc2)c(OC)c1	-9.6%	-17.9%	10µM*	4.5%	?
CCOC(=O)c1[nH]c(CSc2nnnn2-c2ccccc2C)c(C(=O)OCC)c1C	11.0%	19.4%	?	2.51µM*	?
CCNc1nc(N)nc(Oc2ccc(OCCOc3ccc(Cl)cc3Cl)nn2)n1	?	-13.6%	0.7%	6.31µM*	5.2%
Cc1ccc(C(C(=O)NC(C)(C)C)N(CC2CCCO2)C(=O)Cn2nnc(-c3ccc(C)o3)n2)cc1 (configuration not stated)	-2.1%	-3.3%	25.1µM*	-1.9%	?
COC(=O)[C@@]1(Cc2ccc(OC)cc2)[C@H]2c3cc(C(=O)N(C)C)n(Cc4ccc(OC(F)(F)F)cc4)c3C[C@H]2CN1C(=O)c1ccccc1	17.4%	-1.1%	?	11.3%	?
N=c1c(C(=O)NCc2ccco2)cc2c(=O)n3ccccc3nc2n1Cc1ccc(Cl)cc1	5.8%	3.16µM*	-78.3%	2.51µM*	?
CCn1c(SCC(=O)Nc2ccccc2N2CCCCC2)nc2c1c(=O)n(C)c(=O)n2C	-17.7%	36.1%	15.8µM*	10µM*	?
Nc1nc(SCc2ccccc2[N+](=O)[O-])c2[nH]cnc2n1	-18.0%[11.5 µM]	-6.8%[11.4 µM]	-1.4%[11.4 µM]	2.6%[7.6 µM]	-1.0%[11.4 µM]
CCOC(=O)c1cc2c(=O)n3cc(C)ccc3nc2n(Cc2cccnc2)c1=N	-27.9%	50.0%	-8.9%	8.1%	-8.9%
C(=N\n1cnnc1)/c1ccc2ncccc2c1	1.5%	12.6µM*	-3.6%	-1.5%	2.9%
CCCn1c(C)nc2c(N(CCOC)CCOC)nc(C)nc21	-2.7%	-8.8%	2.5%	12.6µM*	4.9%
CCOC(=O)C1=C(CNCc2ccccc2Cl)NC(=O)NC1c1ccc2c(c1)OCO2 (configuration not stated)	?	15.8µM*	?	?	?
O=C(Nc1ccc(N2CCN(c3ccc(O)cc3)CC2)cc1)Oc1ccccc1	-24.0%	2µM*	-1.9%	-6.7%	-1.9%
c1nc(N2CCC3(CC2)OCCO3)c2c3c(sc2n1)CCCC3	31.6µM*	6.8%	?	?	?
Cc1cccn2c(=O)c3cc(C(=O)NCc4ccco4)c(=N)n(CCc4ccccc4)c3nc12	-12.6%	1.58µM*	-66.7%	?	?
O=C(O)C(=Cc1ccc(-c2ccccc2)cc1)C(=O)O	7.1%[11.5 µM]	6.2%[11.4 µM]	5.7%[11.4 µM]	?	4.9%[11.4 µM]
CC(C)(C)c1cc(Br)c(O)c(CN(Cc2cc(C(C)(C)C)cc(Br)c2O)C2CCCCC2)c1	13.4%[11.5 µM]	-25.9%[11.4 µM]	?	7.4%[7.6 µM]	?
